Measurements published in PubChem BioAssay (EPA / NIEHS).
Active and inactive are the calls of the source. How the source made its calls: active means hit-call score of the fitted dose curve at least 0.9, where 1 is the maximum; inactive means score below 0.9.

Legend:
[1] = APR_HepG2_P-H2AX_72hr: Apredica 72-hour HepG2 Assay for H2AX Phosphorylation (AID 2282916); settings: imaging, actives raise or lower the signal;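 further: phospho-histone H2A.x immunostain intensity per cell marking DNA damage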
Method in brief: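 HepG2 human liver cells were exposed for 72 hr to compounds at 0.39–200 uM (10 concentrations, duplicate per plate) in 0.5% v/v DMSO. Fixed, permeabilized cells were immunolabeled for phospho-histone H2A.x with Hoechst 33342 and imaged by HCS fluorescence; bidirectional fit versus DMSO.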

[2] = APR_HepG2_MitoMembPot_72hr: Apredica 72-hour HepG2 Assay for Mitochondrial Membrane Potential (AID 2282917); settings: imaging, actives raise or lower the signal
Method in brief: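 Membrane potential read by MitoTracker Red CMXRos (250 nM, 30 min, pre-fixation) fluorescence imaging of HepG2 after 72 hr exposure. Ten concentrations, 0.39–200 uM, duplicate wells, 0.5% DMSO; fitted in both directions against DMSO baseline.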

[3] = APR_HepG2_MitoticArrest_72hr: Apredica 72-hour HepG2 Assay for Mitotic Arrest (AID 2282918); settings: high-content imaging, actives raise or lower the signal
Method in brief: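 HepG2 cells treated 72 h at 0.39–200 uM, 0.5% DMSO final; formaldehyde-fixed, stained with Hoechst 33342 and phospho-histone H3 antibody, imaged by high-content fluorescence; bidirectional fit versus DMSO.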

[4] = APR_HepG2_MicrotubuleCSK_72hr: Apredica 72-hour HepG2 Assay for Microtubule CSK Stabilty (AID 2282919); settings: HepG2 microtubule cytoskeleton, high-content imaging, actives raise or lower the signal
Method in brief: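 Read-out is tubulin fluorescence intensity from high-content imaging of HepG2 cells, with nuclei identified by Hoechst 33342. Treatment lasts 72 h at 0.39–200 uM, and curves are fitted bidirectionally against the DMSO negative control.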

[5] = APR_HepG2_StressKinase_72hr: Apredica 72-hour HepG2 Assay for Stress Kinase (AID 2282921); settings: HepG2 stress kinase (phospho-c-Jun) imaging, actives raise or lower the signal
Method in brief: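 Cells were exposed for 72 h to ten concentrations (0.39–200 uM, duplicate) at 0.5% v/v DMSO final, then fixed with 3.7% formaldehyde, permeabilized and immunostained for phospho-c-Jun (Cy3 secondary) with Hoechst nuclear counterstain.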

[6] = APR_HepG2_StressKinase_24hr: Apredica 24-hour HepG2 Assay for Stress Kinase (AID 2282922); settings: HepG2 stress kinase (phospho-c-Jun) imaging, actives raise or lower the signal
Method in brief: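 HepG2, 24 hr dosing, 0.39–200 uM in duplicate, 0.5% DMSO; formaldehyde fix (3.7%), 0.5% Triton X-100; anti-phospho-c-Jun + Cy3 secondary, Hoechst counterstain; ArrayScan imaging; bidirectional curve fit vs DMSO baseline.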

[7] = APR_HepG2_p53Act_72hr: Apredica 72-hour HepG2 Assay for p53 Activation (AID 2282923); settings: high-content imaging, actives raise or lower the signal;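 further: average cellular p53 protein immunofluorescence intensity in HepG2 cells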
Method in brief: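 Cells were dosed for 72 hr with compounds at 0.39–200 uM in duplicate (final DMSO 0.5% v/v), then fixed in 3.7% formaldehyde, permeabilized with Triton X-100 and immunostained for p53 (Cy5) with Hoechst 33342 nuclear counterstain.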

[8] = APR_HepG2_MitoMass_72hr: Apredica 72-hour HepG2 Assay for Mitochondrial Mass (AID 2282924); settings: high-content imaging, actives raise or lower the signal;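 further: MitoTracker Red CMXRos stain intensity per cell imaged as mitochondrial mass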
Method in brief: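 HepG2, 72 hr cmpd, 10 conc 0.39–200 uM in dup, DMSO 0.5% v/v. MitoTracker Red CMXRos 250 nM 30 min pre-fix; formaldehyde 3.7% fix 30 min RT. HCS imaging, gain/loss fit vs DMSO.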

[9] = APR_HepG2_NuclearSize_72hr: Apredica 72-hour HepG2 Assay for Nuclear Size (AID 2282925); settings: high-content imaging, actives raise or lower the signal
Method in brief: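 HepG2; cpd 0.39–200 uM, 10 conc, duplicate; 72 h; DMSO 0.5% v/v; fix 3.7% formaldehyde 30 min RT; Triton permeabilization; Hoechst 2 ug/mL; HCS imaging 20x; nuclear diameter; gain/loss fit vs DMSO.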

[10] = target: CCAAT/enhancer-binding protein beta (Homo sapiens) (UniProt P17676); test: ATG_C_EBP_CIS: Attagene CIS-FACTORIAL HepG2 Assay for human CCAAT/Enhancer Binding Protein (C/EBP) beta (AID 2282927); settings: HepG2 Attagene cis-factorial transcription factor reporter; actives raise or lower the signal
Method in brief: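 Endogenous C/EBPb-driven reporter transcripts measured in transfected human HepG2 cells at 24 h via RT-PCR and capillary electrophoresis of labelled fragments. Activity fitted in both directions relative to DMSO baseline.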

[11] = ATG_CMV_CIS: Attagene CIS-FACTORIAL HepG2 Assay for human CMV (Internal Marker) (AID 2282928); settings: HepG2 CMV promoter reporter, transcription factor profiling; actives raise or lower the signal;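 further: endpoint acts as a background internal control marker rather than a target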
Method in brief: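 HepG2 cells transiently transfected with multiple cis-regulated reporter units; 24 h compound exposure. Reporter mRNA quantified by RT-PCR, 6-FAM primer-extension labeling, HpaI digestion and capillary electrophoresis; bidirectional fitting against DMSO baseline.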

[12] = ATG_DR4_LXR_CIS: Attagene CIS-FACTORIAL HepG2 Assay for human Liver X Receptor (LXR), DR4 submotif (AID 2282929); settings: HepG2 Attagene DR4 cis-reporter, mRNA transcription; actives raise or lower the signal
Method in brief: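 HepG2 cells transiently transfected with cis-promoter-driven multiplexed reporter units (DR4 element) were dosed for 24 h. Reporter mRNA was quantified by RT-PCR, fluorescent primer extension, HpaI digestion and capillary electrophoresis; bidirectional fitting versus DMSO baseline.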

[13] = target: Aryl hydrocarbon receptor (Homo sapiens) (UniProt P35869); test: ATG_Ahr_CIS: Attagene CIS-FACTORIAL HepG2 Assay for human Aryl Hydrocarbon Receptor (Ahr) (AID 2282930); settings: HepG2 AhR cis-factorial reporter transcription; actives raise or lower the signal
Method in brief: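 Reporter mRNA levels, quantified by RT-PCR and fluorescent capillary electrophoresis, reflect endogenous AhR transcriptional activity in HepG2 cells carrying transfected cis-promoter reporter constructs. Readout at 24 h post-dose; gain or loss fitted against DMSO baseline.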

[14] = ATG_AP_1_CIS: Attagene CIS-FACTORIAL HepG2 Assay for human Activator Protein 1 (AP-1) (AID 2282931); settings: HepG2 Attagene cis-factorial AP-1 reporter mRNA; actives raise or lower the signal
Method in brief: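 HepG2 cells transiently transfected with cis-element-driven multiplex reporter units; 24 h compound exposure. Reporter mRNA quantified by RT-PCR, FAM-labelled fragments resolved by capillary electrophoresis; bidirectional fit versus DMSO baseline.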

[15] = ATG_AP_2_CIS: Attagene CIS-FACTORIAL HepG2 Assay for human Activator Protein 2 (AP-2) (AID 2282932); settings: HepG2 AP-2 cis-reporter, Attagene transcription factor profiling; actives raise or lower the signal
Method in brief: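 Step one: transient transfection of HepG2 with reporter transcription units. Step two: 24 h chemical exposure. Step three: RNA extraction, RT-PCR, labelled fragment analysis by capillary electrophoresis; DMSO serves as baseline.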

[16] = ATG_BRE_CIS: Attagene CIS-FACTORIAL HepG2 Assay for human Bone Morphogenetic Protein (BMP) Response Element (BRE) (AID 2282933); settings: HepG2 BMP response element reporter, Attagene transcription factor profiling; actives raise or lower the signal
Method in brief: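 Read-out: reporter mRNA induction quantified by RT-PCR and capillary electrophoresis after 24 h chemical exposure of transfected HepG2 cells. Endogenous factor activity on the BMP response element; gain or loss fitted against DMSO baseline.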

[17] = target: Transcription factor E2F1 (Homo sapiens) (UniProt Q01094); test: ATG_E2F_CIS: Attagene CIS-FACTORIAL HepG2 Assay for human E2F Transcription Factor 1 (AID 2282935); settings: HepG2 Attagene cis-reporter, E2F reporter RNA transcripts; actives raise or lower the signal
Method in brief: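 Total RNA from 24 h-treated, reporter-transfected HepG2 cells undergoes DNase I treatment, oligo(dT) reverse transcription, PCR and 6-FAM primer extension before capillary electrophoresis.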

[18] = ATG_CRE_CIS: Attagene CIS-FACTORIAL HepG2 Assay for human cAMP Responsive Element (CRE) binding protein 3 (AID 2282926); settings: HepG2 CRE cis-reporter, Attagene multiplexed mRNA; actives raise or lower the signal
Method in brief: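 HepG2 cells transiently transfected with cis-element-driven multiple reporter transcription units; CRE reporter mRNA measured 24 h after dosing by RT-PCR, 6-FAM labelling, HpaI digestion and capillary electrophoresis. Bidirectional fit versus DMSO baseline.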

[19] = target: Retinoic acid receptor alpha (Homo sapiens) (UniProt P10276); test: ATG_DR5_RAR_CIS: Attagene CIS-FACTORIAL HepG2 Assay for human Retinoic Acid Receptor Alpha (RARE), DR5 submotif (AID 2282934); settings: HepG2 Attagene cis-factorial RARE DR5 reporter, mRNA; actives raise or lower the signal
Method in brief: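 Reporter transcripts from a DR5-regulated unit, measured via RT-PCR plus capillary electrophoresis, reflect endogenous RAR activity in transiently transfected human HepG2 liver cells. Exposure lasted 24 h; gain or loss of signal scored against DMSO.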

Chain of Transcription factor E2F1 (Homo sapiens) (Q01094 whole entry, looked up): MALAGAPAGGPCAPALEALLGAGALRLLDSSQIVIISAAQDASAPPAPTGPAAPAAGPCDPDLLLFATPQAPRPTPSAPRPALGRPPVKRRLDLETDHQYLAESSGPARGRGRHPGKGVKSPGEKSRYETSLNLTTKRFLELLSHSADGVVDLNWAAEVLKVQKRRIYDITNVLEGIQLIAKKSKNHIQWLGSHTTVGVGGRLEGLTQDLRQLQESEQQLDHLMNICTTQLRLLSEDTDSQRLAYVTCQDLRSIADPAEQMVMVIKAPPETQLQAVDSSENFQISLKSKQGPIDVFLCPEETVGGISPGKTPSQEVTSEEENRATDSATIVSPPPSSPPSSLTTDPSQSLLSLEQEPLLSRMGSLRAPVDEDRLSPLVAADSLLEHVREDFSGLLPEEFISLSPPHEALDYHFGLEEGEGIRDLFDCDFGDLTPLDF
Chain of Aryl hydrocarbon receptor (Homo sapiens) (P35869 whole entry, looked up): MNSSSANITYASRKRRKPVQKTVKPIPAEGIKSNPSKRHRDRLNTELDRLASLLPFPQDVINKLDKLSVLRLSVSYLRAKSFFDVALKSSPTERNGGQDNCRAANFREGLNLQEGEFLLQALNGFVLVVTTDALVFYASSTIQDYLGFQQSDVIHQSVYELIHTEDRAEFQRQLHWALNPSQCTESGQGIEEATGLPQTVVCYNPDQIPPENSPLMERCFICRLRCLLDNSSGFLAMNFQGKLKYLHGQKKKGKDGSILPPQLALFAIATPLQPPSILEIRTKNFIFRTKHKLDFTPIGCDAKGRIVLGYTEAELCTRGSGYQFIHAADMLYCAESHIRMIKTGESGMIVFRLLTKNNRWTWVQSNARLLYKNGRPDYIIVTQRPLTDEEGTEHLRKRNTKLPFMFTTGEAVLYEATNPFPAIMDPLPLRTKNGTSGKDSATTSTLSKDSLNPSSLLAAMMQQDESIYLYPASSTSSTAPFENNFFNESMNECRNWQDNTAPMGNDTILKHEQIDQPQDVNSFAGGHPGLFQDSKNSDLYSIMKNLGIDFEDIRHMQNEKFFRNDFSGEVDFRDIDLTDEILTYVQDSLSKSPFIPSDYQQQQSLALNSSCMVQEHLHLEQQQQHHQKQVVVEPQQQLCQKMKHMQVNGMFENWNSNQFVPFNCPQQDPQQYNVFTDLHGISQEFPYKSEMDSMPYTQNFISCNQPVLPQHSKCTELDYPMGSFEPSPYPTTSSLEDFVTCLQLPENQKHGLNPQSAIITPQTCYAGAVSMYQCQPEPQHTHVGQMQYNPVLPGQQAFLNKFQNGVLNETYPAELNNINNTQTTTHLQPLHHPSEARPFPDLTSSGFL
Chain of CCAAT/enhancer-binding protein beta (Homo sapiens) (P17676 whole entry, looked up, the tested form may be a part): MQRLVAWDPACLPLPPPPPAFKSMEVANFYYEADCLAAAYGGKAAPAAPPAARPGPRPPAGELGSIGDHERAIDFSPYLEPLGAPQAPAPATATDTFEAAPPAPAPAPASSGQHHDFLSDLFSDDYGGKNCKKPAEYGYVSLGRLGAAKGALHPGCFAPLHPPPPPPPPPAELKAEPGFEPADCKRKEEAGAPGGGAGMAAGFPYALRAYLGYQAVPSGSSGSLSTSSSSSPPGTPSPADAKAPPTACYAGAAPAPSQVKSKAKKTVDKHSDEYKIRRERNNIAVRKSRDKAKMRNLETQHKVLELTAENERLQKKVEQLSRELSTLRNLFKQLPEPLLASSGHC
Chain of Retinoic acid receptor alpha (Homo sapiens) (P10276 whole entry, looked up): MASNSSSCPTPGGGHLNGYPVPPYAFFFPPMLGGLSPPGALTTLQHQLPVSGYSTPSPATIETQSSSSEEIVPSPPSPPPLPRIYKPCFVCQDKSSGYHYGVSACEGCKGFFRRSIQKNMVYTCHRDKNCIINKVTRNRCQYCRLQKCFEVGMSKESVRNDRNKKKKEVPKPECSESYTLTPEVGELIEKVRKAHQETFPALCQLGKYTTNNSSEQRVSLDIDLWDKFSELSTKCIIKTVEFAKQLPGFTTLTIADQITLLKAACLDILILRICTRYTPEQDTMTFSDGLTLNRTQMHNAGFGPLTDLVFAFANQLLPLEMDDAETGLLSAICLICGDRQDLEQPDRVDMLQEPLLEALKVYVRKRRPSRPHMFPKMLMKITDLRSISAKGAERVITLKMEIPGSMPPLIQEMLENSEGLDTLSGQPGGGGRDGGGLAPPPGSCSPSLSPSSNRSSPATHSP

Structure (SMILES): ClC1=C(Cl)[C@]2(Cl)[C@@H]3[C@@H](Cl)[C@H]4O[C@H]4[C@@H]3C1(Cl)C2(Cl)Cl
- AC50 [1]: 48.2 µM (active)
- outcome [2]: inactive
- AC50 [3]: 51.6 µM (active)
- outcome [4]: inactive
- outcome [5]: inactive
- outcome [6]: inactive
- AC50 [7]: 54.5 µM (active)
- outcome [8]: inactive
- outcome [9]: inactive
- outcome [10]: inactive
- AC50 [11]: 33.7 µM (active)
- AC50 [12]: 8.22 µM (active)
- outcome [13]: inactive
- AC50 [14]: 35.9 µM (active)
- outcome [15]: inactive
- outcome [16]: inactive
- outcome [17]: inactive

Structure (SMILES): CN(C)c1nc(=O)n(C2CCCCC2)c(=O)n1C
- outcome [1]: inactive
- outcome [2]: inactive
- outcome [3]: inactive
- outcome [4]: inactive
- outcome [5]: inactive
- outcome [6]: inactive
- outcome [8]: inactive
- outcome [9]: inactive
- outcome [10]: inactive
- outcome [11]: inactive
- outcome [12]: inactive
- outcome [13]: inactive
- outcome [14]: inactive
- outcome [15]: inactive
- outcome [16]: inactive
- outcome [17]: inactive

Structure (SMILES): CCCCCCCCOC(=O)c1ccccc1C(=O)OCCCCCCCC
- outcome [1]: inactive
- outcome [2]: inactive
- outcome [3]: inactive
- outcome [4]: inactive
- outcome [5]: inactive
- outcome [6]: inactive
- outcome [8]: inactive
- outcome [9]: inactive
- outcome [18]: inactive
- outcome [10]: inactive
- outcome [11]: inactive
- outcome [12]: inactive
- outcome [13]: inactive
- outcome [14]: inactive
- outcome [15]: inactive
- outcome [16]: inactive
- outcome [19]: inactive
- outcome [17]: inactive
